Only some compounds are listed: those with a hit (about 10% of all), similar ones and a draw of the others.
CtBP-E1A blk: CtBP/E1A binding inhibition; AlphaScreen GST-E1A/His-CtBP binding, 1536-well; stronger effect = lower value; activity change, % (test concentration not listed); AID 651724; 0.49% of 340,000 active; in the data active = activity change below about -65%; inconclusive = mostly about -30% to -63%; note: % is set by controls: 0 for no effect and ±100 for the full control effect
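AlphaScreen with 125 nM GST-E1A and 125 nM His-CtBP (5X stocks) in Tris pH 8.0, 300 mM NaCl, BSA, Tween 20, TCEP. Compounds preincubated 2 h at 37 deg C, then glutathione donor/nickel acceptor beads added for 1 h at 37 deg C in dark.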
HP1b binding inh: inhibitors of HP1-beta chromodomain binding to methylated histone tails; 0.56% of 390,000 active; AID 540317; P83916; Potency, µM (titrated, usually from 114 µM), for inactives: at the top dose activity change, negative = inhibition, most hits filed as inhibitors; AlphaScreen HP1-beta / biotin-H3K9me3 peptide binding; note: potency is the fitted concentration of half-maximal effect; nearly all actives have a fitted effect of over 70% in size
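Compound inhibition of the preformed complex between 50 nM HP1-beta and 50 nM biotinylated H3K9me3 peptide was read by AlphaScreen. Buffer was PBS pH 7.4 with 0.01% Tween-20. Incubations ran 30 min at room temperature, with 10 ug/mL donor/acceptor beads.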
Six1-Eya2 blk: inhibitors of human Six1/Eya2 interaction; Q15475+O00167; AlphaScreen GST-Six1/His-Eya2 binding, biochemical; stronger effect = lower value; activity change, % (concentration not given with the values); 0.56% of 360,000 active; in the data active = activity change below about -65%; inconclusive = mostly about -30% to -63%; note: % is set by controls: 0 for no effect and ±100 for the full control effect
Target sequence (O00167 whole entry, looked up): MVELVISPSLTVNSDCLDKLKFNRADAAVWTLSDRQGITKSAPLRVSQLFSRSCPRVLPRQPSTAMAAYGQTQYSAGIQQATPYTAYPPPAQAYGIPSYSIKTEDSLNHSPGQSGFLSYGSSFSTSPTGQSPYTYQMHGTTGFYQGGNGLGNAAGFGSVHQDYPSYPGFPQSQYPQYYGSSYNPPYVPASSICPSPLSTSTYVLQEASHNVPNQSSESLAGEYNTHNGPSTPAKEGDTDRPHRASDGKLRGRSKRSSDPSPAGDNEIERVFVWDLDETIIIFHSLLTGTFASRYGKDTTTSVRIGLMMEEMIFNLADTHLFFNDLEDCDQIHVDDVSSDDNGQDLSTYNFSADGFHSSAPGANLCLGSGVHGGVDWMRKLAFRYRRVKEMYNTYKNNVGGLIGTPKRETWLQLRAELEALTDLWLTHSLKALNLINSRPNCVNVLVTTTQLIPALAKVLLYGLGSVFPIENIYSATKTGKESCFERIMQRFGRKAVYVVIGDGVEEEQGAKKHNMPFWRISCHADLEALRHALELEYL
Target sequence (Q15475 whole entry, looked up): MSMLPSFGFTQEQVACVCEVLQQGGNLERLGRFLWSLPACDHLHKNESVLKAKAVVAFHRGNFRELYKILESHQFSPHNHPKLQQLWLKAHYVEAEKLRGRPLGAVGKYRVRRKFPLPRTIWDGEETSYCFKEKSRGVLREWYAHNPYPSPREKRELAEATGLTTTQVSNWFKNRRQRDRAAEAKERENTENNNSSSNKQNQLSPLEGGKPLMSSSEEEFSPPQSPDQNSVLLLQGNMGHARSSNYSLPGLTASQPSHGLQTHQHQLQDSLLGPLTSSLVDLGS
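AlphaScreen with GST-Six1 and His-Eya2 (5X mix: 250 nM and 500 nM), glutathione donor and nickel acceptor beads; buffer 50 mM Tris pH 8.0, 300 mM NaCl, 1 mM TCEP; 1 h at 37 C in the dark.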
BAZ2B inh: inhibitors of human BAZ2B bromodomain; AlphaScreen BAZ2B-H3K14Ac peptide displacement; Potency, µM (doses to about 114 µM), without a hit: at the top dose activity change, negative = inhibition, most hits filed as inhibitors; 4.4% of 360,000 active; note: potency is the fitted concentration of half-maximal effect; % is set by controls: 0 for no effect and ±100 for the full control effect; nearly all actives have a fitted effect of over 60% in size
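Complex of BAZ2B and biotin-H3K14Ac (50 nM apiece) forms over 30 min at RT, then faces library compounds up to 110 uM for another 30 min; AlphaScreen beads added, 20 min dark incubation, luminescence read.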
JMJD2A Tudor inh: blocks the human JMJD2A Tudor domain; O75164; AlphaScreen JMJD2A-Tudor / H3K4me3 peptide binding; Potency, µM (highest dose often 114 µM), for inactives: top-dose activity change, negative = inhibition, most hits filed as inhibitors; 4.4% of 390,000 active; AID 504339; note: potency is the fitted concentration of half-maximal effect; % is set by controls: 0 for no effect and ±100 for the full control effect; nearly all actives have a fitted effect of over 50% in size
G9a inh: blocks human histone lysine methyltransferase G9a; 8.8% of 350,000 active; Q96KQ7; Potency, µM (titrated, usually from 102 µM), without a hit: at the highest dose activity, negative = inhibition, hits mostly inhibitors; AID 504332; G9a H3K9 monomethylation, AlphaScreen, 2 h; note: potency is the fitted concentration of half-maximal effect; % is set by controls: 0 for no effect and ±100 for the full control effect; nearly all actives have a fitted effect of over 75% in size
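Compounds were preincubated with 20 nM G9a for 15 min, after which biotinylated H3K9 peptide (500 nM) and SAM (20 uM) started a 2 h room-temperature reaction. Monomethylated product was quantified by antibody-based AlphaScreen chemiluminescence.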
The depositor's hits bear a star; ? = inconclusive; . = no result given; ! = repeats disagree; [ ] = remark or other dose. Unless noted, calls come from the whole dose curve; as a rule, active = well fitted inhibition curve with a large enough effect; inconclusive = small, poorly fitted or top-dose-only effect; inactive = no such curve, though single readings can be large or run the other way.

SMILES | CtBP-E1A blk | HP1b binding inh | Six1-Eya2 blk | BAZ2B inh | JMJD2A Tudor inh | G9a inh
O=C(NCc1ccco1)c1nc2ccccc2s1 | 4 | 12% | -1 | -5% | -34% | -16%[12.7 µM]
O=C(CN1C(=O)S/C(=C\c2ccc(O)c([N+](=O)[O-])c2)C1=O)Nc1ccc(N2CCOCC2)cc1 | 6 | ? | 0 | 45µM* | 56µM* | -3%[0.501 µM]
COc1ccc(-c2cc(OC(=O)c3cccc(Cl)c3)c3c(C)oc(C)c3c(=O)c2)cc1OC | . | -17% | . | 50µM* | ? | ?
Nc1ccc2c(c1)C(=O)c1ccccc1-2 | -10 | ? | -24 | . | ? | .
CCc1nc(-c2ccccc2)c2ccccn12 | -4 | 35% | 4 | . | 2% | 16µM*
COc1ccc(NC(=O)C/C(C)=N/NC(=O)C(=O)Nc2cccc(Cl)c2C)c(OC)c1 | -4 | 34% | 3 | 27% | -16% | 56µM*
C=CCn1c(Cc2c[nH]c3ccccc23)n[nH]c1=S | 11 | -4% | 0 | -7% | 8.9µM* | 6.3µM*
O=C(NC1CCCC1)C(c1ccccc1)n1c(-c2cccc3ccccc23)nc2ccccc21 (stereo not given) | 4 | . | -9 | . | . | .
O=C(CCN1N=C(c2ccccc2)CCC1=O)NCCc1ccc(Cl)cc1 | . | 22% | . | 3% | -7% | -2%[59 µM]
Cn1cnc(S(=O)(=O)N2CCC(C(=O)N3CCN(c4ccc(Cl)cc4)CC3)CC2)c1 | . | 19% | . | -8% | -7% | 2%[59 µM]
C(#Cc1ccccc1)CN1CCOCC1 | 9 | 13% | 6 | -16% | -21% | -4%[59 µM]
COC(=O)c1cccc(-n2c(CCC(=O)O)ccc2-c2cccs2)c1 | 0 | 16% | 1 | 71µM*! | -11%[11.4 µM] | ?
Cc1ccccc1-c1nn2c(=O)cc(CN3CCN(C(=O)/C=C/c4ccccc4)CC3)nc2s1 | . | 1%[57 µM] | . | -8% | -14% | ?
O=C(/C=C/c1cccc([N+](=O)[O-])c1)Nc1cc(C(=O)O)cc(C(=O)O)c1 | -2 | ? | -3 | ? | 18µM* | ?
COc1ccc(Cl)cc1NC(=O)CSc1sc2c(O)cc(=O)[nH]c2c1C#N | -1 | 11% | -9 | -31% | -13% | ?
O=C(NC(c1cccnc1)C(F)(F)F)c1cc(COc2ccc3c(c2)CCCC3)on1 (stereo not given) | -2 | 26% | -2 | -18% | -23% | 18%
Nc1ccccc1NC1CCCCC1 | -27 | ? | -19 | 32µM* | 56µM* | 50µM*
CCN1CCOC(=O)C1CC(=O)Nc1ccc(Br)cc1 (stereo not given) | . | -14% | . | -36% | -13% | 2.5µM*
CCOC(=O)CN1C(=O)S/C(=C/C=C/c2ccc(N(C)C)cc2)C1=O | -12 | 13µM* | -3 | 10µM* | 16µM* | 10µM*
COc1cccc(/C=N/Nc2ncnc3c2ncn3Cc2ccccc2)c1O | -87* | 21% | -78* | -21% | -19% | 14%[59 µM]
CC(C)(C)OC(=O)n1cccc1/C=C1\c2ccccc2C(=O)N1c1ccccc1 | 1 | -37% | 0 | . | 63µM* | .
Cc1cccc(NC(=O)c2ccc(N3C(=O)C4CCCCC4C3=O)cc2)c1C (stereo not given) | 0 | 27% | 1 | -18% | 7% | 11%
CCCOC(=O)Nc1nc2ccccc2o1 | -9 | 10% | -6 | 79µM* | ? | 50µM*
C=CCNC(=O)CN1CCN(Cc2ccc3c(c2)OCO3)CC1 | -12 | 25% | 11 | -1% | -8% | .
C[C@H]1CN([C@@H](C)CO)C(=O)c2cccc(NC(=O)C3CC3)c2O[C@H]1CN(C)S(=O)(=O)c1ccccc1 | 5 | 33% | 1 | . | -22% | .
